Sampled rows, rich in hits. Any-hit rate of the full collection: about 6.9%.
KB-3-1 tox: kills parental KB-3-1 adenocarcinoma cells; AID 1347075; Potency, µM (doses to about 46.1 µM), hits mostly cytotoxic; 400,000 compounds, 1.4% hits; KB-3-1 viability, CellTiter-Glo ATP luminescence, 72 h; also: potency is read from the fitted curve at half-maximal effect; % is scaled to controls: 0 for no effect and ±100 for the full control effect; nearly all actives have a fitted effect of over 60% in size
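Cells are dispensed, compounds pinned in, plates held at 37 °C for 72 h, then CellTiter-Glo is added and luminescence read after 10 minutes. Cell line: parental KB-3-1 in phenol-red-free DMEM, 10% FBS.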
Giardia killer: Giardia lamblia killing | Giardia lamblia trophozoite viability | activity change, % at 7.66 µM, hits read low | 340,000 compounds, 0.15% hits; in the data active = activity change below about -80%; inconclusive = between about -30% and that limit;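 also: parasites exposed to compound for two days anaerobically before the ATP read; % is scaled to controls: 0 for no effect and ±100 for the full control effect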
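Trophozoite viability was measured as ATP-dependent luminescence, read 15-30 min after reagent addition. Before that, parasites at 100 cells/well were exposed to compounds for 48 h, anaerobically, at 37 deg C.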
SW480 rereplic: DNA re-replication induction in SW480 cells. SW480 DNA re-replication, Hoechst DNA content imaging, 48 h. Potency, µM (series often up to 46.1 µM), inactives show top-dose re-replication activation, usual class: activators. 340,000 compounds, 1.8% hits; also: potency is read from the fitted curve at half-maximal effect; % of control where 0% means no effect; nearly all actives have a fitted effect of over 55% in size
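Compounds, transferred as 23 nL by pin tool, were incubated with cells for 48 hr; DNA content per nucleus was then quantified by Hoechst staining and fluorescence plate imaging.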
KB-V1 MDR tox: kills drug-selected multidrug resistant KB-V1 cells. KB-V1 MDR cells viability, CellTiter-Glo, 72 h. 400,000 compounds, 3.4% hits. Potency, µM (highest dose often 46.1 µM), most hits filed as cytotoxic; also: potency is read from the fitted curve at half-maximal effect; % is scaled to controls: 0 for no effect and ±100 for the full control effect; nearly all actives have a fitted effect of over 60% in size
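Cells of the MDR subline KB-V1 are plated, dosed with compound at multiple concentrations, and incubated 72 h at 37 degrees C; CellTiter-Glo is then added and luminescence read after 10 min.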
ASM inhibitor: blocks human secretory acid sphingomyelinase; P17405; Potency, µM (series often up to 57.5 µM), for the others: top-dose activity change, negative = inhibition, actives largely listed as inhibitors; 340,000 compounds, 0.006% hits; placental ASM, HMU-PC fluorogenic substrate, 60 min; also: potency is read from the fitted curve at half-maximal effect
Target sequence (P17405 47-631 limits assumed): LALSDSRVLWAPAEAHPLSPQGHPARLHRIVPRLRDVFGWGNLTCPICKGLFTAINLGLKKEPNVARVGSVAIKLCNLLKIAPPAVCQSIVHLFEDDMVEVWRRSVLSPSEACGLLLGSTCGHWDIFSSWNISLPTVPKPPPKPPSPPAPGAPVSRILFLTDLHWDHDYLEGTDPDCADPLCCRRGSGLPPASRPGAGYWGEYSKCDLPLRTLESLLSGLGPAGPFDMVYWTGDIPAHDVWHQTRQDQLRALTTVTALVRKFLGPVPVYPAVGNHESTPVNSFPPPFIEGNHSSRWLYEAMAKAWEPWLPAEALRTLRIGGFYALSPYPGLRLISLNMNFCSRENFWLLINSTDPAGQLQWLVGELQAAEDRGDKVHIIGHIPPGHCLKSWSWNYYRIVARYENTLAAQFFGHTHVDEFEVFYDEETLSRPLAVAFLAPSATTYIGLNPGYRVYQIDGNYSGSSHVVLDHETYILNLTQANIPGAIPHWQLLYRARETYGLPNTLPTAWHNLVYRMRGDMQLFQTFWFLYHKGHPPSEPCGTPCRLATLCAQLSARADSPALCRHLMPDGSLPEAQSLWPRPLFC
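Steps: dispense placental human ASM, pin compound, wait 10 min at room temperature, add HMU-PC0 substrate at 9 uM final, incubate 60 min at 37 °C, add stop solution raising pH to 10, read fluorescence.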
MCF10A rerep: induces DNA re-replication in MCF 10a normal breast cells | Potency, µM (top dose mostly 46.1 µM), for the others: top-dose activity, positive = re-replication, actives largely listed as activators | 350,000 compounds, 2.9% hits | MCF 10A DNA re-replication, Hoechst nuclear intensity, 48 h; also: potency is read from the fitted curve at half-maximal effect; % of control where 0% means no effect; nearly all actives have a fitted effect of over 50% in size
An asterisk follows results filed as active; [ ] = another dose, or the depositor's remark. Unless noted, calls follow the shape of the dose curve; as a rule, active = well fitted curve in the direction sought with a large enough effect; inconclusive = small, poorly fitted or top-dose-only effect, or another doubt; inactive = no such curve, though single readings can be large; an effect the other way counts as inactive or inconclusive.

What do the screens show for `COc1cc(CC2(CCc3ccncc3)C(=O)NC(=O)NC2=O)cc(OC)c1OC`?
KB-3-1 tox: inactive; Giardia killer: -16; SW480 rereplic: -14%; KB-V1 MDR tox: inactive; ASM inhibitor: 4%; MCF10A rerep: -6%

How did CN(C)C(=O)Oc1ccc(OCc2nc3ccccc3[nH]2)cc1 do in these assays?
KB-3-1 tox: inconclusive; Giardia killer: inconclusive; SW480 rereplic: 0%; KB-V1 MDR tox: 12µM*; MCF10A rerep: 8%

What do the screens show for `CC(=O)OC12COC1CC(O)C1(C)C(=O)C(O)C3=C(C)C(O)CC(O)(C(OC(=O)c4ccccc4)C21)C3(C)C` (stereo not given)?
KB-3-1 tox: 0.52µM*; Giardia killer: 7; SW480 rereplic: 8.2µM*; KB-V1 MDR tox: inactive; ASM inhibitor: 2%; MCF10A rerep: 0.82µM*

What do the screens show for `CCC1(c2ccccc2)CCC(=O)NC1=O` (stereo not given)?
SW480 rereplic: -2%; MCF10A rerep: 7%

Results for COC(=O)C1=C(c2ccc(-c3ccccc3)c(F)c2)C[C@@H]2CC[C@H]1N2C(=O)NCc1ccco1 ?
KB-3-1 tox: inconclusive; Giardia killer: -1; SW480 rereplic: 26%; KB-V1 MDR tox: inactive; ASM inhibitor: -16%; MCF10A rerep: 21µM*

Results for O=C(CN1CCOCC1)c1cccc([N+](=O)[O-])c1 ?
KB-3-1 tox: inconclusive; KB-V1 MDR tox: inactive

What do the screens show for `Cc1cccc(CN2CCN(Cc3ccc(Cl)cc3)CC2)c1`?
KB-3-1 tox: inactive; Giardia killer: 3; SW480 rereplic: inconclusive; KB-V1 MDR tox: inconclusive; ASM inhibitor: -1%; MCF10A rerep: 7.3µM*

Results for C[C@]12C=CC(=O)C=C1CC[C@@H]1[C@@H]2CC[C@@]2(C)[C@H]1CC[C@]2(C)O ?
SW480 rereplic: 0%; MCF10A rerep: 16%

What do the screens show for `CN(C(=O)CN1CC=C(c2ccccc2)CC1)c1c(N)n(Cc2ccccc2)c(=O)[nH]c1=O`?
KB-3-1 tox: inactive; Giardia killer: -5; SW480 rereplic: -7%; KB-V1 MDR tox: inactive; ASM inhibitor: 0%; MCF10A rerep: 7%

How did Cn1cc(C(=O)OCC(=O)NC2CCCCC2)c2ccccc21 do in these assays?
KB-3-1 tox: inconclusive; Giardia killer: 7; SW480 rereplic: 6%; KB-V1 MDR tox: inactive; ASM inhibitor: -2%; MCF10A rerep: inconclusive

Results for CN1C(=O)[C@@H](NC(=O)c2cc3ccccc3[nH]2)N=C(c2ccccc2)c2ccccc21 ?
SW480 rereplic: inconclusive; MCF10A rerep: -1%

How did O=C(CF)N(O)c1ccc(C=Cc2ccccc2)cc1 do in these assays?
KB-3-1 tox: inactive; Giardia killer: -11; SW480 rereplic: 10µM*; KB-V1 MDR tox: inactive; ASM inhibitor: 0%; MCF10A rerep: 6.5µM*

How did Cc1c(C)n(O)c2ccc3nonc3c12 do in these assays?
KB-3-1 tox: inactive; Giardia killer: -15; SW480 rereplic: inconclusive; KB-V1 MDR tox: inactive; ASM inhibitor: 11%; MCF10A rerep: 21µM*

From PubChem
